NTR1 ag: NTR1 (human) agonism. NTR1-U2OS beta-arrestin-GFP spot imaging, agonist mode. actives 0.17% (n = 330,000). P30989. activation, % at 20 µM;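 active = activation at or above 40% of the spot to cytoplasm intensity ratio, with at least 20 cells analyzed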;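 note: 0% = DMSO without peptide and 100% = 100 nM NTR1 peptide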
Mot1-301 SUMO: blocks SUMOylation pathway, rescuing yeast Mot1-301 growth. growth rescue, % at 18.8 µM. actives 1% (n = 320,000). S. cerevisiae Mot1-301 growth rescue, ATP luminescence, 38.5C; percent above DMSO median, 100 means doubled;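 active = every valid replicate shows activation above 250% relative to neutral control wells; inactive = the rest, any valid replicate at or below 250%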;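 note: OY570 slx delta 5 strain wells were the positive control but not used for scaling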
GRIN3A LBD mod: modulators (binders) of human NR3A ligand-binding domain; actives 2.5% (n = 340,000); Tm shift relative to glycine control, % at 25 µM; NR3A LBD differential scanning fluorimetry, Tm shift; 0% = protein alone, 100% = glycine-bound protein;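 active = melting temperature shift of at least 10% of the positive control shift, at one fixed dose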
H9c2 protect: myocardial damage modulation in H9c2 cells; AID 588492; H9c2 cardiomyocytes, H2O2 injury protection, ATPLite, 2 h; actives 0.63% (n = 360,000); protection from H2O2 cell death, % at 20 µM;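 active = compounds giving at least 50% protection of heart cells from peroxide-induced death in the single-dose screen, raw or plate-pattern-corrected value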;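 note: 0% = DMSO wells with peroxide and 100% = DMSO wells without peroxide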
AI-2 QS mod: Vibrio harveyi AI-2 quorum sensing modulation. Vibrio harveyi JMH597 AI-2 luminescence/OD600 ratio, 9 h; active compounds read low; strain lacks LuxN and CqsS sensors; 0 = neutral-control median. AID 2094. actives 0.4% (n = 300,000). activity change, % at 7.5 µM; in the data active = activity change below about -75%, passing the limit was not always enough;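 note: luminescence divided by OD600 gain over 9 h not by final OD600 alone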
AHR activator: activates the human aryl hydrocarbon receptor | P35869 | AHR-responsive luciferase reporter cells, luminescence | activation, % at 5 µM | actives 2.5% (n = 320,000) | AID 2796; in the data active = activation above about 47%;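 note: 0% = vehicle wells and 100% = reference agonist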
Active calls of the source: *. The list is not random: actives were taken first. Their share in the collection is about 6.2%.

How did CCCCNC(=O)C1(C)CCN1C(=O)c1csnn1 (centres undefined) do in these assays?
H9c2 protect: 5

Results for Cc1ccc(C(=O)C(c2ccccc2)N2Cc3ccccc3C2=N)cc1 (centres undefined) ?
NTR1 ag: 16; Mot1-301 SUMO: 0; GRIN3A LBD mod: -20; H9c2 protect: -15; AI-2 QS mod: 17; AHR activator: 65*

How did CC(C)(C)OC(=O)NCc1ccc(NC(=O)c2nc[nH]c2C(=O)NCCCNC(=O)c2[nH]cnc2C(=O)Nc2ccc(CNC(=O)OC(C)(C)C)cc2)cc1 do in these assays?
NTR1 ag: 12; Mot1-301 SUMO: 3; GRIN3A LBD mod: -3; H9c2 protect: 52*; AHR activator: -2

How did Cc1ccc(C(=O)OCC(=O)Nc2nc(-c3ccccc3)cs2)cc1NC(=O)c1ccco1 do in these assays?
NTR1 ag: 3; Mot1-301 SUMO: 3; GRIN3A LBD mod: 3; H9c2 protect: 23; AI-2 QS mod: 23; AHR activator: 4

How did C[C@@H]1CN([C@@H](C)CO)S(=O)(=O)c2ccc(Br)cc2O[C@H]1CN(C)C(=O)c1cccc(F)c1 do in these assays?
H9c2 protect: 21

How did Cc1ccc(S(=O)(=O)N2CCN(C(=O)c3ccccc3)C2C(C)C)cc1 (centres undefined) do in these assays?
NTR1 ag: -1; Mot1-301 SUMO: 279*; GRIN3A LBD mod: -5; H9c2 protect: 14; AI-2 QS mod: 6; AHR activator: 1

Results for COc1ccc(Cl)cc1C(=O)NC(=S)Nc1nc(C)cc(C)n1 ?
NTR1 ag: 4; Mot1-301 SUMO: -10; GRIN3A LBD mod: -1; H9c2 protect: -1; AI-2 QS mod: 17; AHR activator: 9

Results for Cc1cc2oc(C(=O)Nc3ccc(S(=O)(=O)N4CCCC(C)C4)cc3)cc(=O)c2cc1Cl (centres undefined) ?
NTR1 ag: 3; Mot1-301 SUMO: -19; GRIN3A LBD mod: 14*; H9c2 protect: -6; AI-2 QS mod: 15; AHR activator: 3

Results for CCNC(=S)N1CCN(CCN2C(=O)c3cccc4cccc(c34)C2=O)CC1 ?
NTR1 ag: 2; Mot1-301 SUMO: -8; GRIN3A LBD mod: -2; H9c2 protect: 19; AI-2 QS mod: 2; AHR activator: -2

How did CCCNC(=O)C1CCN(S(=O)(=O)c2ccc3[nH]c(=O)ccc3c2)CC1 do in these assays?
NTR1 ag: -1; Mot1-301 SUMO: 4; GRIN3A LBD mod: 17*; H9c2 protect: 0; AI-2 QS mod: 20; AHR activator: 0

What do the screens show for `CCCC(=NCC(=O)O)C1=C(O)C(C(=O)OC)C(C)(C)CC1=O` (centres undefined)?
NTR1 ag: 0; Mot1-301 SUMO: 14; GRIN3A LBD mod: 25*; H9c2 protect: 0; AI-2 QS mod: 19; AHR activator: -2

What do the screens show for `Cc1cc(/C=C2/NC(=O)N(c3ccccc3)C2=O)c(C)n1-c1cccnc1`?
NTR1 ag: -1; Mot1-301 SUMO: -4; GRIN3A LBD mod: -7; H9c2 protect: -10; AI-2 QS mod: 10; AHR activator: 109*

Results for O=C(NCc1ccc2c(c1)OCO2)C1CCC(CNS(=O)(=O)c2ccc(Cl)cc2)CC1 (centres undefined) ?
NTR1 ag: -1; Mot1-301 SUMO: -8; GRIN3A LBD mod: 2; H9c2 protect: -2; AI-2 QS mod: 10; AHR activator: 2

Results for CCN1CCN(C(=O)c2sc3ncnc(N4CCc5ccccc5C4)c3c2C)CC1 ?
NTR1 ag: 0; Mot1-301 SUMO: 15; GRIN3A LBD mod: -2; H9c2 protect: 16; AI-2 QS mod: 17; AHR activator: 49*

How did CC(=O)N1CCc2cc(S(=O)(=O)NCCCN3CCCCC3)ccc21 do in these assays?
NTR1 ag: 1; Mot1-301 SUMO: 2; GRIN3A LBD mod: -3; H9c2 protect: -4; AI-2 QS mod: 24; AHR activator: -1

What do the screens show for `Clc1ccc(N=c2ssnc2Cl)cc1`?
NTR1 ag: 2; Mot1-301 SUMO: 340*; GRIN3A LBD mod: 14*; H9c2 protect: -28; AI-2 QS mod: 28; AHR activator: 59*

What do the screens show for `COc1ccc(NC(=S)Nc2ccccc2)cc1`?
NTR1 ag: 1; Mot1-301 SUMO: 136; GRIN3A LBD mod: -5; H9c2 protect: -3; AI-2 QS mod: 20; AHR activator: 1

Results for CC(C)C1C(c2ccccc2)N(C)C(c2ccccc2)CC1(O)c1ccccc1 (centres undefined) ?
NTR1 ag: 13; Mot1-301 SUMO: 379*; GRIN3A LBD mod: -8; H9c2 protect: -16; AI-2 QS mod: 31; AHR activator: -5

How did CC(C)n1c(SCC(=O)NC2CC2)nnc1-c1ccco1 do in these assays?
NTR1 ag: 0; Mot1-301 SUMO: -15; GRIN3A LBD mod: 1; H9c2 protect: 8; AI-2 QS mod: 14; AHR activator: 20

Results for O=C(O)c1ccccc1NS(=O)(=O)c1ccc(N/N=C/c2cccc(O)c2O)c([N+](=O)[O-])c1 ?
GRIN3A LBD mod: 32*; H9c2 protect: 3

What do the screens show for `O=C(/C=C/c1ccc(N2CCC(c3ccccc3)=N2)cc1)c1ccccc1`?
NTR1 ag: -3; Mot1-301 SUMO: inactive; GRIN3A LBD mod: 30*; AI-2 QS mod: 22; AHR activator: 6

How did CC1=CC2=NC(=O)/C(=C\c3ccc(-c4cccc(Cl)c4)o3)C(=N)N2O1 do in these assays?
NTR1 ag: 8; Mot1-301 SUMO: 4; GRIN3A LBD mod: 22*; H9c2 protect: 4; AI-2 QS mod: 9; AHR activator: 70*

What do the screens show for `O=C1NC(c2ccc(O)cc2)Nc2ccccc21` (centres undefined)?
NTR1 ag: 0; Mot1-301 SUMO: -1; GRIN3A LBD mod: -4; H9c2 protect: 16; AI-2 QS mod: 9; AHR activator: 2

What do the screens show for `Cc1cccc(Nc2nnc(SC/C(O)=C(\C#N)c3nc4ccccc4[nH]3)s2)c1`?
NTR1 ag: 1; Mot1-301 SUMO: -22; GRIN3A LBD mod: 10*; H9c2 protect: 13; AI-2 QS mod: 7; AHR activator: 36

What do the screens show for `COc1ccc(C(=O)NCc2ccc(F)cc2)cc1S(=O)(=O)N1CCCC1`?
NTR1 ag: 0; GRIN3A LBD mod: -1; H9c2 protect: 4

Results for O=C(CCc1nc2ccccc2c(=O)[nH]1)NNC(=O)COc1ccc(Br)cc1 ?
NTR1 ag: 0; Mot1-301 SUMO: 2; GRIN3A LBD mod: 0; H9c2 protect: 45; AI-2 QS mod: 27; AHR activator: 1

How did CCNC(=S)NNC(=O)c1cc(-c2ccc(OCC)cc2)nc2ccccc12 do in these assays?
NTR1 ag: 1; Mot1-301 SUMO: -45; GRIN3A LBD mod: 1; H9c2 protect: -24; AI-2 QS mod: 31; AHR activator: -13

What do the screens show for `CN1/C(=C\C(=O)COc2ccc3c(c2)OCO3)C(C)(C)c2ccccc21`?
NTR1 ag: 0; Mot1-301 SUMO: 0; GRIN3A LBD mod: 3; H9c2 protect: -24; AI-2 QS mod: 7; AHR activator: 56*

How did Clc1ccc2nc(-c3ccccc3)c(CC3CCCCC3)n2c1 do in these assays?
H9c2 protect: 0

How did CCc1ccccc1NC(=O)c1cc(C2CC2)on1 do in these assays?
NTR1 ag: -3; Mot1-301 SUMO: 16; GRIN3A LBD mod: -1; H9c2 protect: 13; AI-2 QS mod: 7; AHR activator: 0

How did CN(CCOc1ccc(Cl)cc1)C(=O)CNS(=O)(=O)c1ccc(N(C)C)c([N+](=O)[O-])c1 do in these assays?
NTR1 ag: 2; GRIN3A LBD mod: -9; H9c2 protect: 7
